The text below walks through data of PubChem BioAssay (NCATS).

Assay [1] can be described thus: Quantitative High-Throughput drug screen in 47 multiple myeloma cell lines against the NCATS MIPE library collection: SKMM1_PLB cell viability assay (AID 1919863). Further: nearly all actives have a fitted effect of over 35% in size. Further: potency means the concentration at half of the fitted maximal effect. On viability: series mostly up to about 46 µM. Particulars: SKMM1 myeloma viability, CellTiter-Glo ATP, 48 h; viability: hits give low values. In short, it runs like this: (§1)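 Plated at 500 cells per well, myeloma lines received MIPE 4.0 compounds by pin tool. Following 48 h culture at 37 °C, CellTiter-Glo luminescence gave viability relative to DMSO and media-only controls.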
For orientation: ATP-based viability assays read luminescence as a measure of living cells.

Assay [2] in a line: Quantitative High-Throughput drug screen in 47 multiple myeloma cell lines against the NCATS MIPE library collection: U266_ATCC cell viability assay (AID 1919864). Further: nearly all actives have a fitted effect of over 35% in size. Further: potency means the concentration at half of the fitted maximal effect. In short, it runs like this: as §1
Assay [3] can be described thus: Quantitative High-Throughput drug screen in 47 multiple myeloma cell lines against the NCATS MIPE library collection: XG6_PLB cell viability assay (AID 1919865). Further: nearly all actives have a fitted effect of over 40% in size. Further: potency means the concentration at half of the fitted maximal effect. The procedure, abridged:
as §1

The nature of assay [4]: Quantitative High-Throughput drug screen in 47 multiple myeloma cell lines against the NCATS MIPE library collection: VP6_DJ cell viability assay (AID 1919867). Further: nearly all actives have a fitted effect of over 40% in size. Further: potency means the concentration at half of the fitted maximal effect. In short, it runs like this:
as §1

Assay [5] is described as follows: Quantitative High-Throughput drug screen in 47 multiple myeloma cell lines against the NCATS MIPE library collection: UTMC2_PLB cell viability assay (AID 1919868). Further: nearly all actives have a fitted effect of over 55% in size. Further: potency means the concentration at half of the fitted maximal effect. In short, it runs like this: as §1
Assay [6] can be described thus: Quantitative High-Throughput drug screen in 47 multiple myeloma cell lines against the NCATS MIPE library collection: PE2_PLB cell viability assay (AID 1919869). Further: nearly all actives have a fitted effect of over 35% in size. Further: potency means the concentration at half of the fitted maximal effect. The procedure, abridged:
as §1

Assay [7] can be described thus: Quantitative High-Throughput drug screen in 47 multiple myeloma cell lines against the NCATS MIPE library collection: PCM6_Riken cell viability assay (AID 1919870). Further: nearly all actives have a fitted effect of over 30% in size. Further: potency means the concentration at half of the fitted maximal effect. The procedure, abridged: as §1
A short description of assay [8]: Quantitative High-Throughput drug screen in 47 multiple myeloma cell lines against the NCATS MIPE library collection: RPMI8226_ATCC cell viability assay (AID 1919871). Further: nearly all actives have a fitted effect of over 30% in size. Further: potency means the concentration at half of the fitted maximal effect. The procedure, abridged: as §1
Assay [9] is described as follows: Quantitative High-Throughput drug screen in 47 multiple myeloma cell lines against the NCATS MIPE library collection: XG1_PLB cell viability assay (AID 1919866). Further: nearly all actives have a fitted effect of over 35% in size. Further: potency means the concentration at half of the fitted maximal effect. The procedure, abridged: as §1
Assay [10] in a line: Quantitative High-Throughput drug screen in 47 multiple myeloma cell lines against the NCATS MIPE library collection: OPM1_PLB cell viability assay (AID 1918989).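 Further: series mostly up to about 46 µM; 100% = DMSO-only wells and 0% = media-only wells; nearly all actives have a fitted effect of over 40% in size.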 In short, it runs like this:
as §1

As usually defined, the viability is a read-out of living cells in per cent, often relative to untreated cells.

Results filed as inconclusive are left out. A number with no mark means an inactive call. Calls of active or inactive are those of the source. The call rests on the fitted dose curve; in most records, active means well fitted cell-killing curve with a large enough effect; inconclusive means small, poorly fitted or top-dose-only effect, or effect the other way; inactive means no such curve, though single readings can be large or run the other way.

As for `CNC(=O)c1cc(Oc2ccc(NC(=O)Nc3ccc(Cl)c(C(F)(F)F)c3)cc2)ccn1`, the Potency was 29.6 µM (active) in [1]; 23.5 µM (active) in assay [2]; 0.148 µM (active) in assay [3]; 8.33 µM (active) in assay [4]; 9.35 µM (active) in assay [5]; 7.43 µM (active) in assay [6]. Besides, the Potency in assay [7] is 7.43 µM (active); in assay [8], 20.9 µM (active).

For the compound `COc1c(N2CCNC(C)C2)c(F)cc2c(=O)c(C(=O)O)cn(C3CC3)c12` (configuration not stated), the viability in [1] was 135%. For the same compound, the Potency entry in assay [3], in assay [9], in [7] and in assay [8] was “inactive” each time.

As for `CN(CCOc1ccc(CC2SC(=O)NC2=O)cc1)c1ccccn1` (configuration not stated), the viability in assay [1] is 112%. Further, the Potency entry in assay [3], in assay [4], in assay [6] and in assay [7] was “inactive” throughout.

For `CC(=O)Oc1ccccc1C(=O)Nc1ncc([N+](=O)[O-])s1`, the Potency was 38.2 µM (active) in assay [1]; 24.1 µM (active) in assay [3]; 30.3 µM (active) in assay [9]; 17.1 µM (active) in assay [4]; 13.6 µM (active) in assay [5]; 13.6 µM (active) in assay [6]. Further, the results for the Potency in [7] and in assay [8] were 27 µM (active) and 19.1 µM (active), respectively.

As for `COc1cnc(NS(=O)(=O)c2ccc(N)cc2)nc1`, in [1], the viability is 141%. In addition, the Potency entry in assay [2], in [6] and in assay [8] was “inactive” in each case.

Turning to `N[C@@H](Cc1ccc(O)c(O)c1)C(=O)O`, the Potency in assay [1] was 26.4 µM (active). Moreover, the Potency result in assay [3], in [9] and in [8] was “inactive” each time.

For the compound `CCN[C@H]1C[C@H](C)S(=O)(=O)c2sc(S(N)(=O)=O)cc21`, the Potency entry in [10] and in [6] was “inactive” each time.

Turning to `COc1cc([C@@H]2c3cc4c(cc3[C@H](O)[C@H]3COC(=O)[C@H]23)OCO4)cc(OC)c1OC`, in assay [1], the viability was 65.8%. Also, the Potency result in [2], in [3], in assay [9], in assay [5], in [6] and in assay [7] was “inactive” each time.

Consider `COc1cc(NCc2ccc3nc(N)nc(N)c3c2C)cc(OC)c1OC`, for which the Potency was 11.8 µM (active) in assay [1]; 11.8 µM (active) in assay [3]; 2.64 µM (active) in assay [4]; 0.743 µM (active) in [5]; 1.66 µM (active) in assay [6]; 4.69 µM (active) in assay [7]. Further, the Potency in assay [8] is 16.6 µM (active).

Turning to `Cc1cc(NS(=O)(=O)c2ccc(N)cc2)no1`, the viability in assay [1] was 140%. Moreover, in assay [2], the Potency was 10.5 µM (active). Also, the Potency entry in assay [4], in [6], in assay [7] and in assay [8] was “inactive” throughout.

For the compound `O=c1oc2c(O)c(O)cc3c(=O)oc4c(O)c(O)cc1c4c23`, the Potency entry in assay [10], in assay [9], in assay [6] and in assay [7] was “inactive” in each case.

With `O=C(O)c1cn(C2CC2)c2cc(N3CCNCC3)c(F)cc2c1=O`, the viability in assay [1] is 166%. Moreover, the Potency entry in assay [2], in assay [3], in assay [9], in [6], in assay [7] and in assay [8] was “inactive” in each case.

For the compound `O[C@@H](CNC[C@H](O)[C@H]1CCc2cc(F)ccc2O1)[C@@H]1CCc2cc(F)ccc2O1`, the Potency in [1] was 18.7 µM (active); in assay [3], 13.2 µM (active); in assay [9], 20.9 µM (active); in assay [5] it was 20.9 µM (active); in assay [6], 26.4 µM (active); in assay [7], 16.6 µM (active). In [8], the Potency was 20.9 µM (active).

`CC(C(=O)O)c1ccc2c(c1)CC(=O)c1ccccc1S2` (configuration not stated): the Potency result in [10], in assay [6] and in assay [8] was “inactive” throughout.

Take `CN(C)CCc1c[nH]c2ccc(C[C@H]3COC(=O)N3)cc12`: in assay [1], the viability is 104%. For the same compound, in assay [3], the Potency was 3.32 µM (active). Moreover, the Potency result in assay [7] and in [8] was “inactive” each time.

Consider `CCCCS(=N)(=O)CCC(N)C(=O)O` (configuration not stated), for which the Potency result in assay [2], in [6] and in [8] was “inactive” throughout. In addition, the Potency in [9] is 13.2 µM (active); in assay [7], 18.7 µM (active).

With `Clc1ccccc1CN1CCc2sccc2C1`, the Potency entry in assay [8] is “inactive”.

Take `CC(N)C12CC3CC(CC(C3)C1)C2` (configuration not stated): the viability in [1] is 118%. Further, the Potency entry in [3], in [6], in assay [7] and in [8] was “inactive” each time.

As for `C[C@@H](NCCCc1cccc(C(F)(F)F)c1)c1cccc2ccccc12`, the viability in [1] is 110%. In addition, the Potency entry in [3], in assay [6] and in [7] was “inactive” throughout.

As for `Nc1nc(N)c2nc(CNc3ccc(C(=O)NC(CCC(=O)O)C(=O)O)cc3)cnc2n1` (configuration not stated), the Potency in assay [2] was 0.148 µM (active).

Take `CCN(CC)CC#CCOC(=O)C(O)(c1ccccc1)C1CCCCC1` (configuration not stated): the Potency result in assay [3], in assay [9], in assay [5] and in assay [6] was “inactive” throughout.

For `CCC(C)(C)c1ccc(CC(C)CN2C[C@@H](C)O[C@@H](C)C2)cc1` (some centres not stated), the Potency entry in assay [5] was “inactive”.

Take `CCC(=O)O[C@]1(C(=O)SCF)[C@H](C)C[C@H]2[C@@H]3C[C@H](F)C4=CC(=O)C=C[C@]4(C)[C@@]3(F)[C@@H](O)C[C@@]21C`: the Potency was 4.18 µM (active) in assay [3], 33.2 µM (active) in assay [4] and 0.0019 µM (active) in assay [8]. Also, the Potency result in [6] was “inactive”.

For `Cc1cccc(N(C)C(=S)Oc2ccc3ccccc3c2)c1`, the viability in assay [1] was 112%. In addition, the Potency entry in assay [3], in assay [5] and in assay [6] was “inactive” throughout.

As for `CCCCCCNC(=O)n1cc(F)c(=O)[nH]c1=O`, the Potency entry in assay [6] and in assay [7] was “inactive” in each case.
